Experiment in all cases: NCI-60 one-dose screen, 48 h (100 = growth as untreated, 0 = no growth, -100 = all killed)
Conditions in all cases: 10 µM unless noted

The subject of assay [1] is NCI-H23 lung.
Assay [2] has as its system NCI-H322M lung.
Assay [3] concerns HOP-62 NSCLC.
For assay [4], the system named is NCI-H460 lung.
The subject of assay [5] is HOP-92 NSCLC.
Assay [6] has as its system NCI-H522 lung.
In assay [7] the test system is A549/ATCC NSCLC.
In assay [8] the test system is 786-0 renal.
The test system of assay [9] is COLO 205 colon.
Assay [10] deals with DU-145 prostate.
The subject of assay [11] is K-562 leukemia.
Assay [12] deals with MALME-3M melanoma.
The test system of assay [13] is MDA-MB-231 breast.
Assay [14] concerns RXF 393 renal.
In assay [15] the test system is SF-268 CNS.
For assay [16], the system named is SF-295 CNS.
For assay [17], the system named is SF-539 CNS.
The subject of assay [18] is UACC-257 melanoma.
The test system of assay [19] is M14 melanoma.
Assay [20] concerns NCI-H226 lung.

These results are taken from PubChem BioAssay (NCI).

This is part of a sample that, as a whole, favours compounds with a hit. Of some 83,000 tested, about 20% had one in any assay.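 Plates (96-well) were seeded with cells, treated with compound at one concentration, and incubated for 48 hours before percent growth was determined.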 A number with no mark means an inactive call. Active and inactive are the calls of the source. Rule for the calls: active = growth percent below 10; inactive = the rest.

On to `O=[N+]([O-])c1ccc(N=Nc2c(O)c(N=Nc3cc([N+](=O)[O-])cc([N+](=O)[O-])c3O)cc(N=Nc3cc(S(=O)(=O)O)cc4cc(S(=O)(=O)O)cc(O)c34)c2O)cc1`, for which the growth in [1] is 96.4%; in [2], 89.3%; in assay [3], 98.6%; in [4], 105%; in [5], 101%; in assay [6], 86.6%. For the same compound, the growth was 102% in assay [7]; 103% in assay [8]; 108% in assay [9]; 108% in assay [10]; 77.7% in assay [11]; 101% in assay [12]. In addition, the growth in [13] was 102%; in [14], 112%; in assay [15], 101%; in [16] it was 106%; in assay [17], 102%; in [18], 105%. Also, the growth in [19] is 92.4%.
For `COc1ccc2[nH]c3nc4cnccc4cc3c2c1`, the growth in assay [20] was 111%; in assay [2], 105%; in assay [3], 96.3%; in assay [4] it was 103%; in [5], 139%; in assay [6] it was 87.3%. For the same compound, the growth is 99.6% in assay [7]; 104% in assay [8]; 111% in [9]; 101% in assay [10]; 111% in assay [11]; 108% in assay [12]. In addition, the growth in assay [13] is 109%; in assay [14], 123%; in assay [15] it was 106%; in [16], 114%; in [17], 102%; in assay [18], 122%. Moreover, in [19], the growth is 102%.
As for `O=C(/C(=C\c1c(-c2ccccc2)[nH]c2ccccc12)S(=O)(=O)c1ccccc1)c1ccccc1`, the growth was 47.9% in [1]; 67.6% in assay [2]; 64.5% in [3]; 37.8% in [4]; -4.34% (active) in assay [5]; -12.2% (active) in [6]. Moreover, the growth in assay [7] is 44.6%; in assay [8], 68.1%; in [9], 70.8%; in assay [10], 68.5%; in [11], 8% (active); in assay [12] it was 83.3%. Moreover, the growth is 49.8% in assay [13]; 46.7% in [14]; 62.1% in assay [15]; -6.63% (active) in [16]; 75.4% in assay [17]; 32.3% in assay [18]. Also, in assay [19], the growth was 49.7%.
Take `CCOC(=O)/C(=C/c1c(-c2ccccc2)[nH]c2ccccc12)C(=O)c1ccc(Cl)cc1`: the growth in [1] is 55%; in [2], 78.6%; in [3] it was 48%; in assay [4], 33.1%; in [5], 13.5%; in assay [6] it was 19.8%. The growth in assay [7] is 39.6%; in assay [8], 26.5%; in [9] it was 63.2%; in [10], 65.9%; in assay [11], 5.66% (active); in assay [12], 92.8%. The growth was 63% in [13]; 54.3% in assay [14]; 56.1% in [15]; -15.3% (active) in assay [16]; 81.5% in assay [17]; 77.2% in assay [18]. The growth in [19] is 39.5%.
Consider `O=C1NCc2ccc3c(-c4cccc(Cl)c4)c[nH]c3c21`, for which the growth in [1] is 35.5%; in assay [2], 47.6%; in assay [3], 22.7%; in [4], 12.9%; in assay [5] it was 52.7%; in [6], 1.89% (active). Further, the growth in [7] is 15.8%; in assay [8] it was 31.4%; in [9], -27% (active); in [10], 23.3%; in assay [11], 10.6%; in [12], 65.9%. Further, the growth was 47.6% in assay [13]; -3.81% (active) in assay [14]; 52.6% in assay [15]; 7.18% (active) in assay [16]; -15.8% (active) in assay [17]; 35.6% in [18]. Also, the growth in [19] is 15.9%.
For the compound `Nc1c(C(=O)Nc2ccccn2)sc2nc3c(cc12)CCCC3`, the growth in assay [1] is 69%; in [2] it was 78.7%; in assay [3] it was 45.3%; in assay [4], 25.3%; in assay [5], 60.2%; in assay [6], 29.2%. In addition, the growth in assay [7] was 46.4%; in assay [8] it was 48.7%; in [9], 49.5%; in assay [10] it was 72%; in [11], 14.1%; in assay [12] it was 62.7%. Further, the growth in assay [13] is 66.5%; in [14], 84.7%; in assay [15] it was 62.4%; in [16] it was 34%; in assay [17], 39.3%; in assay [18], 67.8%. In addition, in assay [19], the growth is 18%.
